Data reported in PubChem BioAssay.
Active and inactive are the calls of the source.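 Rule for the calls, unless noted: active = fluorescence slope after compound addition differing from the mean of all screened samples at 99.7% confidence, in either direction; inactive = the rest.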

Key:
[1] = inhibitors of TNFa-induced NFkB p65 translocation, primary screen, imaging, HUVEC, MLSMR starter and 10KST1 sets (AID 438;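 active = inhibition above 20% together with a positive visual image hit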;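 note: compound added about 3h40 before a 20 min TNFalpha stimulation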;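 for inhibition: signal is the nuclear over cytoplasmic p65 intensity ratio per well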); conditions: HUVEC TNFa-induced p65 nuclear translocation; cell count: measured here: nuclei count (cytotoxicity indicator), at 2.08 µM; inhibition: at 2 µM, stronger effect = higher value, 0% TNFa-plus-vehicle, 100% no-TNFa wells
[2] = inhibitors of mutant huntingtin aggregation, primary screen, imaging, exon1htt(103Q)mCFP cells, high-content imaging (AID 483;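 active = visual image review flags a hit and inhibition of aggregation exceeds 20%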;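 note: compound exposure lasted 3 days before fixation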;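 for nuclei count: percent of the per-plate median nuclei count of sample wells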); conditions: exon1htt(103Q)mCFP cell line, aggregate imaging, at 2 µM; inhibition of aggregation: stronger effect = higher value; nuclei count: measured here: cell count, toxicity
[3] = inhibitors of E-selectin induction by TNFa, primary screen, imaging, HUVEC, immunofluorescence, MLSMR starter and 10KST1 sets (AID 487;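 active = visually confirmed hit in the image check and inhibition above 20%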;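 for inhibition: signal is fraction of cell area covered by stained E-selectin grains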;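 for nuclei count: 100% = median nuclei count of all wells on the same plate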); conditions: HUVEC TNFalpha-induced E-selectin immunofluorescence imaging, at 2 µM; inhibition: stronger effect = higher value; nuclei count: measured here: cell number, toxicity
[4] = molecular target: Voltage-gated potassium channel subunit beta-2 (Rattus norvegicus) (UniProt P62483); test: KvBeta enzyme negative modulators, primary screen, biochemical, NADPH fluorescence (AID 622;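 active = fluorescence slope higher than the sample average by over 3 SD, cut at about -0.22 in these data, passing the limit was not always enough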;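 note: slope of raw intensity against log time taken from 70 to 1610 s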); conditions: recombinant KvBeta, 4-cyanobenzaldehyde reduction, at 10 µM, stronger effect = higher value
Sequence of Voltage-gated potassium channel subunit beta-2 (Rattus norvegicus) (P62483 whole entry, looked up): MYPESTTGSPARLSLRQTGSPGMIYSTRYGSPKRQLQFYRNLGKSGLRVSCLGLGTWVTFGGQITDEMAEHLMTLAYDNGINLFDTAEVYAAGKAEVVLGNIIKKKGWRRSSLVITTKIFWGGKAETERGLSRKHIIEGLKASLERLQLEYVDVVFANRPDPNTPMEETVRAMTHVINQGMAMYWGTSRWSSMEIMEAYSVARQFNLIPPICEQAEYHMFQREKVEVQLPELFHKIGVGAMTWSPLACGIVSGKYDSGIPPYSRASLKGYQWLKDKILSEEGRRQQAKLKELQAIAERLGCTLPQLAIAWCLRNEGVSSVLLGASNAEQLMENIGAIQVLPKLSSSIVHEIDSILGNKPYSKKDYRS

[5] = molecular target: Voltage-gated potassium channel subunit beta-2 (Rattus norvegicus) (UniProt P62483); test: KvBeta positive modulators, primary screen, biochemical, NADPH fluorescence (AID 623;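 active = NADPH fluorescence slope more negative than the mean of all samples by about 3 SD, 99.7% confidence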;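 note: fluorescence intensity change per second fitted from 20 to 320 s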); conditions: Recombinant KvBeta, NADPH fluorescence decrease slope, 10 min; at 10 µM; stronger effect = lower value
[6] = molecular target: Alpha-2C adrenergic receptor (Homo sapiens) (UniProt P18825); test: modulators of alpha2C/GIRK thallium flux, primary screen, cell-based, HEK293 alpha2C/GIRK1/2 (AID 624); conditions: thallium flux BTC fluorescence, at 10 µM, actives lie on both sides;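 note: slope of fluorescence ratio to pre-addition baseline per second over 15 to 24 s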
Sequence of Alpha-2C adrenergic receptor (Homo sapiens) (P18825 whole entry, looked up): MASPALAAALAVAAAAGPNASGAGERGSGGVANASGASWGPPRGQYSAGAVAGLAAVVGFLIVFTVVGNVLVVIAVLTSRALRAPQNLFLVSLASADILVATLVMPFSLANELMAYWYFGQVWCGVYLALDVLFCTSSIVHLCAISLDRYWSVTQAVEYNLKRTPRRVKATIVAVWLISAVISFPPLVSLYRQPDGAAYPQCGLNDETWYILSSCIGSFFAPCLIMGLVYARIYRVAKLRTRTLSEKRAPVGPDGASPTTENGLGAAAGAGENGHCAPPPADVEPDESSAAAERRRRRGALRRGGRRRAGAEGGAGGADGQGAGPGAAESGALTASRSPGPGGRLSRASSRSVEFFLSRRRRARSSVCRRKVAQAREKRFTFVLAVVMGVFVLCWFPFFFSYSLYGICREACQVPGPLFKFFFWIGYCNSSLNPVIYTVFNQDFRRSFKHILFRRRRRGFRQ

[7] = inhibitors of Sendai virus-induced IRF3 signaling, primary screen, TLR/RLR signaling modifier project, cell-based, Sendai virus stimulus, luciferase, 10K MLSCN set (AID 602276;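 active = inhibition at or above 50% at 10 µM; inactive = inhibition below 50%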;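 note: firefly luciferase from ISG56 promoter only with Renilla not read in this screen; 0% = Sendai virus plus DMSO and 100% = medium plus DMSO without virus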); conditions: HEK293 RL24 IRF3 luciferase reporter, at 10 µM, stronger effect = higher value
[8] = inhibitors of poly I:C-induced TLR3 signaling, primary screen, cell-based, poly I:C stimulus, luciferase, 10K MLSCN set (AID 602277;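 active = inhibition of the reporter signal at or above 50%; inactive = inhibition below 50%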); conditions: HEK293-TLR3 RL24 IRF3 luciferase reporter, at 10 µM, stronger effect = higher value

Structure (SMILES): COc1cccc(N2CCN(C(=O)C3C4C=CC5(CN(Cc6ccccc6Cl)C(=O)C35)O4)CC2)c1 (centres undefined)
- cell count [1]: 606
- inhibition [1]: -11.6% (inactive)
- inhibition of aggregation [2]: -3% (inactive)
- nuclei count [2]: 58.2%
- inhibition [3]: -66.5% (inactive)
- nuclei count [3]: 123%
- fluorescence slope [4]: -0.402 (inactive)
- NADPH fluorescence slope [5]: -3.2e-05 (inactive)
- slope [6]: 0.00266 (inactive)
- inhibition [7]: -0.268% (inactive)
- inhibition [8]: 13.1% (inactive)

Structure (SMILES): Cc1ccc(-n2ncc3c(=O)[nH]c(SC(C)C)nc32)cc1
- cell count [1]: 716
- inhibition [1]: -23.9% (inactive)
- inhibition of aggregation [2]: 2.6% (inactive)
- nuclei count [2]: 82.4%
- inhibition [3]: -18.4% (inactive)
- nuclei count [3]: 126%
- fluorescence slope [4]: -0.455 (inactive)
- NADPH fluorescence slope [5]: -4.4e-06 (inactive)
- slope [6]: 0.0066 (inactive)
- inhibition [7]: 7.08% (inactive)
- inhibition [8]: 21.6% (inactive)

Structure (SMILES): Cc1ccc(Cl)cc1N1CCN(C(=O)CN2C(=O)c3cccc4cccc2c34)CC1
- cell count [1]: 771
- inhibition [1]: -7.2% (inactive)
- inhibition of aggregation [2]: -2.2% (inactive)
- nuclei count [2]: 89.4%
- inhibition [3]: -11.6% (inactive)
- nuclei count [3]: 101%
- fluorescence slope [4]: -0.341 (inactive)
- NADPH fluorescence slope [5]: 4.7e-06 (inactive)
- slope [6]: 0.0104 (active)
- inhibition [7]: 9.95% (inactive)
- inhibition [8]: 8.22% (inactive)

Structure (SMILES): O=C(CCCCn1c(=O)c2ccccc2n(Cc2ccc(Cl)cc2)c1=O)NCc1ccco1
- cell count [1]: 613
- inhibition [1]: -7.3% (inactive)
- inhibition of aggregation [2]: -8.5% (inactive)
- nuclei count [2]: 81.8%
- inhibition [3]: -95.8% (inactive)
- nuclei count [3]: 110%
- fluorescence slope [4]: -0.466 (inactive)
- NADPH fluorescence slope [5]: -1.3e-05 (inactive)
- slope [6]: 0.00636 (inactive)
- inhibition [7]: 45.2% (inactive)
- inhibition [8]: 33.2% (inactive)

Structure (SMILES): COC(=O)CS(=O)(=O)c1nnc([C@H](Cc2ccccc2)NC(=O)OC(C)(C)C)o1
- cell count [1]: 493
- inhibition [1]: -8% (inactive)
- inhibition of aggregation [2]: 22% (inactive)
- nuclei count [2]: 84.1%
- inhibition [3]: 38.4% (inactive)
- nuclei count [3]: 89%
- fluorescence slope [4]: -0.486 (inactive)
- NADPH fluorescence slope [5]: -5.6e-05 (inactive)
- slope [6]: 0.00353 (inactive)
- inhibition [7]: 15.1% (inactive)
- inhibition [8]: 33.7% (inactive)

Structure (SMILES): CCOc1ccc(-c2nc(N)ncc2-c2ccccc2)c(O)c1
- cell count [1]: 399
- inhibition [1]: 2% (inactive)
- inhibition of aggregation [2]: -4.3% (inactive)
- nuclei count [2]: 114%
- inhibition [3]: -32.6% (inactive)
- nuclei count [3]: 67.7%
- fluorescence slope [4]: -0.581 (inactive)
- NADPH fluorescence slope [5]: -3.6e-05 (inactive)
- slope [6]: 0.00545 (inactive)
- inhibition [7]: -1.82% (inactive)
- inhibition [8]: -1.28% (inactive)

Structure (SMILES): COc1ccc(-n2c(Cc3cccn3C)nnc2SCC(=O)Nc2ccccc2)cc1
- cell count [1]: 527
- inhibition [1]: -11.3% (inactive)
- inhibition of aggregation [2]: 6.5% (inactive)
- nuclei count [2]: 79.8%
- inhibition [3]: -20.6% (inactive)
- nuclei count [3]: 116%
- fluorescence slope [4]: -0.55 (inactive)
- NADPH fluorescence slope [5]: -2.9e-05 (inactive)
- slope [6]: 0.00572 (inactive)
- inhibition [7]: 15.3% (inactive)
- inhibition [8]: 36.7% (inactive)

Structure (SMILES): CC(C)OC(=O)c1ccc(OC(=O)c2cccnc2)cc1
- cell count [1]: 424
- inhibition [1]: 3.3% (inactive)
- inhibition of aggregation [2]: -5.5% (inactive)
- nuclei count [2]: 107%
- inhibition [3]: 12.1% (inactive)
- nuclei count [3]: 104%
- fluorescence slope [4]: -0.429 (inactive)
- NADPH fluorescence slope [5]: -6.3e-05 (inactive)
- slope [6]: 0.00544 (inactive)
- inhibition [7]: -2.15% (inactive)
- inhibition [8]: -5.2% (inactive)

Structure (SMILES): COc1ccc(OCCCC(=O)Nc2nncs2)cc1
- cell count [1]: 296
- inhibition [1]: 22.6% (inactive)
- inhibition of aggregation [2]: 12.8% (inactive)
- nuclei count [2]: 95.6%
- inhibition [3]: -32.3% (inactive)
- nuclei count [3]: 102%
- fluorescence slope [4]: -0.294 (inactive)
- NADPH fluorescence slope [5]: -3.4e-05 (inactive)
- slope [6]: 0.00603 (inactive)
- inhibition [7]: -0.71% (inactive)
- inhibition [8]: 5.99% (inactive)

Structure (SMILES): CC1CCCN(C(=O)c2cc3c(-c4ccc(Cl)cc4)nn(C)c3s2)C1 (centres undefined)
- cell count [1]: 749
- inhibition [1]: -1.7% (inactive)
- inhibition of aggregation [2]: -30.1% (inactive)
- nuclei count [2]: 104%
- inhibition [3]: -30.2% (inactive)
- nuclei count [3]: 111%
- fluorescence slope [4]: -0.607 (inactive)
- NADPH fluorescence slope [5]: -5.2e-06 (inactive)
- slope [6]: 0.00725 (inactive)
- inhibition [7]: 7.9% (inactive)
- inhibition [8]: 45.2% (inactive)

Structure (SMILES): COc1ccc(S(=O)(=O)NCCC(=O)NC2CCCCCCC2)cc1
- cell count [1]: 293
- inhibition [1]: 2.8% (inactive)
- inhibition of aggregation [2]: 13.6% (inactive)
- nuclei count [2]: 95%
- inhibition [3]: -89.3% (inactive)
- nuclei count [3]: 97%
- fluorescence slope [4]: -0.4 (inactive)
- NADPH fluorescence slope [5]: -8.9e-05 (inactive)
- slope [6]: 0.00674 (inactive)
- inhibition [7]: 17.8% (inactive)
- inhibition [8]: 26% (inactive)

Structure (SMILES): Cc1ccc(Nc2nc(CSc3nnc(-c4cccs4)o3)cs2)cc1
- cell count [1]: 444
- inhibition [1]: -0.2% (inactive)
- inhibition of aggregation [2]: 31.6% (inactive)
- nuclei count [2]: 110%
- inhibition [3]: 16.3% (inactive)
- nuclei count [3]: 113%
- fluorescence slope [4]: -0.408 (inactive)
- NADPH fluorescence slope [5]: -1.4e-05 (inactive)
- slope [6]: 0.00487 (inactive)
- inhibition [7]: -22% (inactive)
- inhibition [8]: -60.6% (inactive)

Structure (SMILES): CCOC(=O)N1CCN(c2cc(=O)n(-c3ccccc3Cl)c(=O)[nH]2)CC1
- cell count [1]: 553
- inhibition [1]: -7.4% (inactive)
- inhibition of aggregation [2]: 12.5% (inactive)
- nuclei count [2]: 84.2%
- inhibition [3]: 15% (inactive)
- nuclei count [3]: 90.2%
- fluorescence slope [4]: -0.581 (inactive)
- NADPH fluorescence slope [5]: -4.3e-05 (inactive)
- slope [6]: 0.00703 (inactive)
- inhibition [7]: -11.4% (inactive)
- inhibition [8]: 11.8% (inactive)

Structure (SMILES): O=C(c1cc2n(n1)C(C(F)(F)F)CC(c1ccc(Cl)cc1)N2)N1CCCC1 (centres undefined)
- cell count [1]: 259
- inhibition [1]: -5.8% (inactive)
- inhibition of aggregation [2]: -22.3% (inactive)
- nuclei count [2]: 112%
- inhibition [3]: -9.7% (inactive)
- nuclei count [3]: 102%
- fluorescence slope [4]: -0.322 (inactive)
- NADPH fluorescence slope [5]: 4.7e-06 (inactive)
- slope [6]: 0.00413 (inactive)
- inhibition [7]: 14.3% (inactive)
- inhibition [8]: 16.5% (inactive)
